The nature of test [1]: qHTS assay to identify small molecule agonists of the peroxisome proliferator-activated receptor delta (PPARd) signaling pathway - cell viability counter screen (AID 743211). Note: nearly all actives have a fitted effect of over 55% in size. Summed up: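 Luminescent ATP viability assay (CellTiter-Glo, 30 min RT) in UAS-bla HEK293H cells carrying the PPAR delta reporter construct, 3000 cells/well, after a 17 h compound treatment at 37 C.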
For orientation: qHTS replaces the single test concentration by a dilution series.

Test [2] can be described thus: qHTS assay to identify small molecule antagonists of the peroxisome proliferator-activated receptor delta (PPARd) signaling pathway - cell viability counter screen (AID 743213). Note: nearly all actives have a fitted effect of over 50% in size. Put shortly:
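CellTiter-Glo was added to PPARd-bla HEK293H wells following 17 h compound treatment in the presence of 300 nM L165041. Luminescence was recorded after 30 min at room temperature.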

Test [3] addresses Bile acid receptor (Homo sapiens) (UniProt Q96RI1). The experiment in a line: qHTS assay to identify small molecule agonists of the farnesoid-X-receptor (FXR) signaling pathway (AID 743220; active = well fitted activation curve with a large enough effect in the signal ratio in the repeat runs, not every such curve was filed as active; the % refers to the signal ratio). Put shortly: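 FXR-UAS-bla HEK 293T cells carrying a UAS-driven beta-lactamase reporter were plated for 5 h at 37C/5% CO2, then exposed to DMSO-dissolved Tox21 10K compounds for 16 h at 37C. A LiveBLAzer B/G FRET substrate was loaded for 2 h at room temperature before fluorescence reading.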

The nature of test [4]: qHTS assay to identify small molecule antagonists of the farnesoid-X-receptor (FXR) signaling pathway - cell viability counter screen (AID 743221; active = well fitted cell-killing curve with a large enough effect in the repeat runs, not every such curve was filed as active; note: nearly all actives have a fitted effect of over 50% in size; note: potency is the fitted concentration of half-maximal effect). Put shortly:
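In GeneBLAzer FXR-UAS-bla HEK 293T cells stimulated with 50 uM chenodeoxycholic acid (final), compounds acted for 16 h at 37 C. Viability was assessed afterwards by CellTiter-Glo luminescence.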

Test [5] concerns the target Vitamin D3 receptor (Homo sapiens) (UniProt P11473). Briefly: qHTS assay to identify small molecule agonists of the vitamin D receptor (VDR) signaling pathway (AID 743222; calls by dose curve). Put shortly: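 Using LiveBLAzer B/G FRET detection, agonism was scored in VDR-bla cells exposed overnight (16 h, 37C) to DMSO-dissolved compounds; substrate incubation was 2 h at room temperature.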

Test [6] in a line: qHTS assay to identify small molecule agonists of the NFkB signaling pathway - cell viability counter screen (AID 1159515; calls by dose curve; note: series mostly up to about 61 µM; nearly all actives have a fitted effect of over 55% in size). Put shortly: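 Counter screen run alongside the NFkB-bla agonist assay: ME-180 reporter cells exposed to compounds for 5 hr, then lysed with CellTiter-Glo in the same wells. Luminescence, read after 30 min, reflects viable cells.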
Test [7] can be described thus: qHTS assay to identify small molecule agonists of the endoplasmic reticulum stress response signaling pathway (AID 1159516; active = well fitted activation curve with a large enough effect in the signal ratio in the repeat runs, not every such curve was filed as active; the % refers to the signal ratio). Summed up:
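For this screen, HeLa cells stably carrying beta-lactamase under the ER stress response element received test compounds, positive controls or DMSO for 5 hr at 37 C; B/G FRET substrate was then added and dual-wavelength emission recorded.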

A short description of test [8]: qHTS assay to identify small molecule agonists of the endoplasmic reticulum stress response signaling pathway - cell viability counter screen (AID 1159517; calls by dose curve; note: series mostly up to about 61 µM; nearly all actives have a fitted effect of over 50% in size). Summed up:
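Cpd-treated ESRE-bla HeLa (5 hr, 37 C) → LiveBLAzer 2 hr RT → CellTiter-Glo 30 min RT → luminescence.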

Test [9] can be described thus: qHTS assay to identify small molecule antagonists of the retinoid-related orphan receptor gamma (ROR-gamma) signaling pathway - cell viability counter screen (AID 1159520). Note: nearly all actives have a fitted effect of over 50% in size. Summed up:
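Tet-on ROR gamma CHO cells (1,000/well) were plated 4 hr, given compounds in DMSO for 2 hr at 37 C, then induced with 1 uM final doxycycline for 16 hr. Viability was read as ATP by CellTiter-Glo luminescence after 30 min.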

The target in test [10] is Nuclear receptor ROR-gamma (Homo sapiens) (UniProt P51449). Briefly: qHTS assay to identify small molecule antagonists of the retinoid-related orphan receptor gamma (ROR-gamma) signaling pathway (AID 1159521; note: nearly all actives have a fitted effect of over 50% in size; note: potency is the fitted concentration of half-maximal effect). Put shortly:
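CHO cells expressing RORγ under a TET-on promoter, luciferase under RORE control. Dox 1 uM final, 16 h; compounds added 2 h prior. Luminescence decrease measured.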

Test [11] in a line: qHTS assay to identify small molecule agonists of the AP-1 signaling pathway - cell viability counter screen (AID 1159525; calls by dose curve; note: nearly all actives have a fitted effect of over 55% in size). Put shortly: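 Each titration point was normalised to DMSO and tetra n-octyl ammonium bromide controls. The read was Cell Titer Glo luminescence after 30 min at RT, following 5 h compound exposure of ME-180 AP-1-bla cells at 37 °C.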
Test [12] addresses Peroxisome proliferator-activated receptor delta (Homo sapiens) (UniProt Q03181). The experiment in a line: qHTS assay to identify small molecule agonists of the peroxisome proliferator-activated receptor delta (PPARd) signaling pathway (AID 743212; calls by dose curve). Summed up: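 Cells expressing a UAS-driven beta-lactamase reporter (PPARd-bla HEK293H) were given test compounds after a 5 h settle and kept at 37 C. Reporter activity was then measured as FRET fluorescence using LiveBLAzer B/G substrate.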

The target is the same in test [13]. The experiment in a line: qHTS assay to identify small molecule antagonists of the peroxisome proliferator-activated receptor delta (PPARd) signaling pathway (AID 743215; active = well fitted inhibition curve with a large enough effect in the signal ratio in the repeat runs, not every such curve was filed as active; the % refers to the signal ratio;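 note: cells stimulated with agonist L165041 at 300 nM final during compound exposure; series mostly up to about 62 µM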). Summed up:
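Screen format: qHTS, antagonist mode. HEK293H PPARd-bla cells received compound and 300 nM L165041 (final), 17 h, 37 C. Beta-lactamase detected via FRET substrate fluorescence, 2 h, room temperature.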

For test [14], the target named is Vitamin D3 receptor (Homo sapiens) (UniProt P11473). The experiment in a line: qHTS assay to identify small molecule antagonists of the vitamin D receptor (VDR) signaling pathway (AID 743223; active = well fitted inhibition curve with a large enough effect in the signal ratio in the repeat runs, not every such curve was filed as active; the % refers to the signal ratio). Summed up:
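Agonist 1alpha,25-dihydroxyvitamin D3 (3 nM in well) was added with each compound to VDR-bla cells preincubated 4 h. Cells stood 16 h at 37C, then FRET substrate 2 h at room temperature; fluorescence intensity recorded.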

Test [15] is described as follows: qHTS assay to identify small molecule agonists of the vitamin D receptor (VDR) signaling pathway - cell viability counter screen (AID 743224). Put shortly:
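Counter screen for cytotoxicity: VDR-bla cells at 2,000 cells/well, 16 h compound exposure, then CellTiter-Glo luminescence after the beta-lactamase measurement.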

Test [16] can be described thus: qHTS assay to identify small molecule agonists of the AP-1 signaling pathway (AID 1159526; calls by dose curve; note: potency is the fitted concentration of half-maximal effect).
Test [17] in a line: qHTS assay to identify small molecule agonists of the farnesoid-X-receptor (FXR) signaling pathway - cell viability counter screen (AID 743218). Note: nearly all actives have a fitted effect of over 45% in size. Put shortly: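 Same-well cytotoxicity check on FXR-UAS-bla HEK 293T cells: 5 h attachment, 16 h compound at 37 C, CellTiter-Glo luminescence read at room temperature after 30 min.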
A short description of test [18]: qHTS assay to identify small molecule antagonists of the vitamin D receptor (VDR) signaling pathway - cell viability counter screen (AID 743225). Note: nearly all actives have a fitted effect of over 50% in size. Summed up: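 Luminescent cell viability (CellTiter-Glo) in VDR-bla HEK 293T cells after 16 h compound exposure at 37C in the presence of 3 nM final 1-alpha,25-dihydroxy vitamin D3.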
For test [19], the target named is Bile acid receptor (Homo sapiens) (UniProt Q96RI1). The experiment in a line: qHTS assay to identify small molecule antagonists of the farnesoid-X-receptor (FXR) signaling pathway (AID 743217; active = well fitted inhibition curve with a large enough effect in the signal ratio in the repeat runs, not every such curve was filed as active; the % refers to the signal ratio). Put shortly: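 Quantitative HTS, beta-lactamase reporter format: FXR-UAS-bla HEK 293T cells co-treated 16 h at 37 °C with compounds and 50 uM final chenodeoxycholic acid, then read by B/G FRET fluorescence.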

The target of test [20] is Retinoic acid receptor RXR-alpha (Homo sapiens) (UniProt P19793). Briefly: qHTS assay to identify small molecule agonists of the RXR signaling pathway (AID 1159527; calls by dose curve; note: nearly all actives have a fitted effect of over 35% in size). Summed up:
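Beta-lactamase reporter assay, agonist format. Engineered HEK 293T line, charcoal-stripped FBS at 2%, overnight (16 hr) exposure, fluorescence at 460 and 530 nm after 405 nm excitation.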

Inconclusive results are not listed. Active and inactive are the calls of the source. Unless noted, calls come from the whole dose curve; as a rule, active = well fitted curve in the direction sought with a large enough effect in the repeat runs; inconclusive = weak or mixed curves; inactive = no such curve, though single readings can be large; an effect the other way counts as inactive or inconclusive.

Consider eleven molecules from PubChem BioAssay (Tox21).

Vitamin D3 receptor (Homo sapiens), sequence (P11473 whole entry, looked up): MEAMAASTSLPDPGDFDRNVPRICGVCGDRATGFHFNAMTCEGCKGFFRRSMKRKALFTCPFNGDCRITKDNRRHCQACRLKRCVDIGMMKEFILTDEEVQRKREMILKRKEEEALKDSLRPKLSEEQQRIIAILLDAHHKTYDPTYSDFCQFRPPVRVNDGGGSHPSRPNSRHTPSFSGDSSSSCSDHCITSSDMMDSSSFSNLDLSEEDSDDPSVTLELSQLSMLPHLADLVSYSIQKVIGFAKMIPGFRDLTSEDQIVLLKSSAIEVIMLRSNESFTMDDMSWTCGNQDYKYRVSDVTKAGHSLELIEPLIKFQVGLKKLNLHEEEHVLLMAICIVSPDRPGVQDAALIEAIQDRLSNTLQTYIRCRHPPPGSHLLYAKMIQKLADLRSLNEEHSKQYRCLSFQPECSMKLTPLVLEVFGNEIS
Bile acid receptor (Homo sapiens), sequence (Q96RI1 whole entry, looked up): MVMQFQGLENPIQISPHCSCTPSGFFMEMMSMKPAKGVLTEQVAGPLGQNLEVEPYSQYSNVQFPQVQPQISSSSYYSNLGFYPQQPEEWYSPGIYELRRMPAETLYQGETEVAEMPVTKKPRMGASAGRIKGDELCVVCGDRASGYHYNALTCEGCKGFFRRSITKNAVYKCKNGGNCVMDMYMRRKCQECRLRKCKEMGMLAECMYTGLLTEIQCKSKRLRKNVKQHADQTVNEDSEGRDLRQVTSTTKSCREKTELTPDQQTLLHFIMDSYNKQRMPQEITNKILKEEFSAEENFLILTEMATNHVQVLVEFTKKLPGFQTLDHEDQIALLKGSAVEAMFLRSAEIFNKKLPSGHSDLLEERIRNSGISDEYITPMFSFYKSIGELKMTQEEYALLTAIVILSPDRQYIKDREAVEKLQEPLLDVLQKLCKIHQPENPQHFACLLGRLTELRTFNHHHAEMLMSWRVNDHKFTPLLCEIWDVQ
Peroxisome proliferator-activated receptor delta (Homo sapiens), sequence (Q03181 whole entry, looked up): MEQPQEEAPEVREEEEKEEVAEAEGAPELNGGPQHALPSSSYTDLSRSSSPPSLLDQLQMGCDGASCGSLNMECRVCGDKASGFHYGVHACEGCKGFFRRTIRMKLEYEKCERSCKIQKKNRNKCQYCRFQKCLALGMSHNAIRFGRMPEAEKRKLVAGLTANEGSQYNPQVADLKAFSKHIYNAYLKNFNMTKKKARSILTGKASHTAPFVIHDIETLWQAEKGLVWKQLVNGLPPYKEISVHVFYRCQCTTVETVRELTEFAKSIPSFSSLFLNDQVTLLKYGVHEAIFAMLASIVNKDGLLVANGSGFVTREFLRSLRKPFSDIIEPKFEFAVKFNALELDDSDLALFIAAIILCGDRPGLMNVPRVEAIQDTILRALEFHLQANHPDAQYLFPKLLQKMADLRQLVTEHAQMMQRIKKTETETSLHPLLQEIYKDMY
Retinoic acid receptor RXR-alpha (Homo sapiens), sequence (P19793 whole entry, looked up): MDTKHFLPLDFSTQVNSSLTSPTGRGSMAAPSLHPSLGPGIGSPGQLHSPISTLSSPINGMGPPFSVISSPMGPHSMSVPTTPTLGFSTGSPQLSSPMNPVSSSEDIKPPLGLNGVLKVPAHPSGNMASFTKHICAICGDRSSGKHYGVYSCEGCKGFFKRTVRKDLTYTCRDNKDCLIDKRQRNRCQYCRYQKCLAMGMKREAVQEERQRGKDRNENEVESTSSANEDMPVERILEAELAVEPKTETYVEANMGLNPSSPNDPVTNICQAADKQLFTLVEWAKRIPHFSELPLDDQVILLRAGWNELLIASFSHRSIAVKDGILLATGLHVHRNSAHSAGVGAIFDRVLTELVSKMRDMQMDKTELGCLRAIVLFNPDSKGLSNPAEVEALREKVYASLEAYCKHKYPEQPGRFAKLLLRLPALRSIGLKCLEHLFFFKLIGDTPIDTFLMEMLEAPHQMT

`O=[N+]([O-])c1cc[n+]([O-])cc1`: the Potency entry in test [1], in test [2], in [4], in test [6], in test [7] and in test [9] was “inactive” each time. The Potency entry in [11] is “inactive”. For the same molecule, the call in test [3], in [5] and in test [8] was inactive. Further, the Potency in [10] is 9.69 µM (active).

On to `Nc1nc(CC(=O)O)cs1`, for which the Potency result in test [1], in [2], in test [4], in test [14], in test [15] and in test [6] was “inactive” each time. The Potency entry in [7], in test [9], in test [10] and in [16] was “inactive” each time. Besides, the molecule was called inactive in [12], in [13], in test [5] and in [8].

For `Cc1ccc(C(C)c2ccc(C)c(C)c2)cc1C`, the Potency entry in [1], in test [2], in test [17], in test [14], in [15] and in [18] was “inactive” in each case. In addition, the Potency result in [6], in test [7], in test [9], in test [10] and in test [16] was “inactive” each time. In addition, the molecule was called inactive in test [12], in [5] and in [8].

In the case of `COc1ccccc1OC(=O)Oc1ccccc1OC`, the Potency result in [1], in test [2], in [17], in test [14], in [15] and in test [18] was “inactive” in each case. The Potency entry in test [6], in test [7], in [9], in test [10] and in test [16] was “inactive” each time. For the same molecule, the molecule was classed as inactive in test [5] and in test [8].

Consider `N#CCc1cccc(C(F)(F)F)c1`, for which the Potency entry in [1], in test [2], in test [4], in test [15], in test [18] and in test [6] was “inactive” in each case. The Potency result in test [7], in test [9], in test [10] and in [11] was “inactive” each time. Moreover, the result in test [12], in test [3] and in test [8] was inactive.

For `O=C(O)Cn1c(C(=O)Nc2nc(-c3ccccc3Cl)cs2)cc2ccccc21`, the Potency result in test [1], in test [2], in test [4], in test [14], in [15] and in [18] was “inactive” throughout. The Potency result in test [6], in test [7], in test [9], in [10] and in test [11] was “inactive” in each case. In addition, the result in test [19], in test [3] and in test [8] was inactive.

With `O=C(O)Cc1cc(I)c(Oc2ccc(O)c(I)c2)c(I)c1`, the Potency entry in test [1], in test [2], in test [6], in test [7], in test [9] and in test [10] was “inactive” each time. For the same molecule, in [11], the Potency entry was “inactive”. Moreover, in test [4], the Potency is 54.9 µM (active). Further, the molecule was classed as inactive in test [8].

Take `Cc1ccccc1N=Nc1ccc(N=Nc2c(O)ccc3ccccc23)c(C)c1`: the Potency entry in [1], in [2], in test [17], in [4], in [18] and in [6] was “inactive” throughout. The Potency entry in [7], in test [9], in [10] and in test [16] was “inactive” each time. For the same molecule, the result in test [12], in test [13] and in [8] was inactive.

Turning to `O=C(O)Cc1sc(-c2ccccc2)nc1-c1ccc(Cl)cc1`, the Potency entry in [1], in [2], in test [15], in test [18], in test [6] and in [7] was “inactive” in each case. The Potency entry in test [9], in [10] and in [11] was “inactive” each time. Besides, the molecule was classed as inactive in [12], in [13] and in test [3].

Consider `CCCCc1cc2ccccc2c(OCCN(C)C)n1`, for which the result in test [12], in [13], in [19], in [3], in test [5] and in test [8] was inactive. Further, the Potency entry in test [2], in test [17], in test [4], in test [14], in test [15] and in test [6] was “inactive” throughout. Besides, the Potency result in test [7], in [9], in test [10] and in test [20] was “inactive” throughout.

As for `CNCC[C@@H](Oc1ccccc1C)c1ccccc1`, the Potency entry in test [2], in [17], in [14], in [18], in test [6] and in test [7] was “inactive” in each case. Also, the Potency result in test [9], in [10], in test [11] and in test [20] was “inactive” throughout. In addition, the outcome in [13] and in test [5] was inactive. For the same molecule, in test [16], the Potency was 21.3 µM (active).
